Test results taken from PubChem BioAssay (NCATS).
Results filed as inconclusive are left out. Active and inactive are the calls of the source. Calls come from the whole dose curve; as a rule, active = well fitted cell-killing curve with a large enough effect; inconclusive = small, poorly fitted or top-dose-only effect; inactive = flat fitted curve, though single readings scatter.

Experiment: Quantitative highthroughput screen to assess conditional lethalithy of P12 Ichikawa cells grown in Human Plasma-Like Medium with dialyzed fetal bovine serum (HPLM+ds) (AID 1963879); note: nearly all actives have a fitted effect of over 35% in size
Conditions: ATP luminescence, 48 h; Potency: viability; series mostly up to 45.8 µM; viability: at the top concentration
Method in brief: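 Each medium arm—HPLM with 10% dialyzed FBS, or RPMI1640 with 5 mM glucose and 10% untreated or dialyzed FBS—was screened against an 11-point, 3-fold compound titration for 48 h at 37 °C, with CellTiter-Glo luminescence as endpoint.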
Potency is the fitted concentration of half-maximal effect.

SMILES | Potency | viability
CC(=O)N1CCN(c2ccc(OCc3nn(C)c(C)c3-c3cccc4c(CCCOc5cccc6ccccc56)c(C(=O)O)n(Cc5cccnc5)c34)cc2)CC1 | 10.5 µM (active) | –
COc1ccc(Nc2nccc(NCCO)n2)cc1 | – | 88.8% (inactive)
C[C@]12CC[C@@H]3c4ccc(O)cc4CC[C@H]3[C@H]1[C@@H](O)[C@@H](O)[C@H]2O | – | 104% (inactive)
COC1CCC(N(C(=O)C2CCC(C)CC2)c2cc(C3=CCCCC3)sc2C(=O)O)CC1 (stereo unspecified) | 18.7 µM (active) | –
O=c1c(-c2ccc(O)cc2)coc2cc(O)cc(O)c12 | – | 104% (inactive)
CCCCN1CCC(CNC(=O)c2c3n(c4ccccc24)CCCO3)CC1 | 18.7 µM (active) | –
CC(=O)N[C@@H]1[C@H](O[C@@H]2c3ccc(c(Cl)c3)Oc3cc4cc(c3O[C@H]3O[C@H](CO)[C@@H](O)[C@H](O)[C@H]3NC(=O)CCCCCCCC(C)C)Oc3ccc(cc3Cl)C[C@H]3NC(=O)[C@H](N)c5ccc(O)c(c5)Oc5cc(O)cc(c5)[C@H](NC3=O)C(=O)N[C@H]4C(=O)N[C@H]3C(=O)N[C@@H]2C(=O)N[C@@H](C(=O)O)c2cc(O)cc(O[C@H]4O[C@H](CO)[C@@H](O)[C@H](O)[C@H]4O)c2-c2cc3ccc2O)O[C@H](CO)[C@@H](O)[C@@H]1O | – | 107% (inactive)
NCc1c[nH]c(=S)n1[C@H]1CCc2c(F)cc(F)cc2C1 | – | 86.2% (inactive)
Cc1[nH]c(C=C2C(=O)Nc3ccc(S(=O)(=O)Cc4c(Cl)cccc4Cl)cc32)c(C)c1C(=O)N1CCC[C@H]1CN1CCCC1 | – | 83.3% (inactive)
CCOC(=O)O[C@]1(C(=O)OCCl)CC[C@@H]2[C@H]3CCC4=CC(=O)C=C[C@]4(C)[C@@H]3[C@@H](O)C[C@@]21C | – | 95.5% (inactive)
O=C(c1ccc(C=Cc2n[nH]c3ccccc23)cc1)N1CCNCC1 | 0.935 µM (active) | –
CC(=O)N[C@H]1[C@@H]([C@H](O)[C@H](O)CO)OC(C(=O)O)=C[C@@H]1N=C(N)N | – | 102% (inactive)
Cc1c(-c2cccc3c(CCCOc4cccc5ccccc45)c(C(=O)O)n(Cc4cccnc4)c23)c(COc2ccc(N3CCN([S+](=O)([O-])N(C)C)CC3)cc2)nn1C | – | 87.4% (inactive)
Cc1cccc(N(C)C(=S)Oc2ccc3ccccc3c2)c1 | – | 102% (inactive)
CC(C)(C(=O)NCC(F)(F)C(F)(F)F)C(=O)N[C@@H]1C(=O)Nc2ccccc2-c2ccccc21 | 2.64 µM (active) | –
Cc1oncc1C(=O)Nc1ccc(C(F)(F)F)cc1 | – | 89.7% (inactive)
CC(Cc1ccc(O)c(O)c1)(NN)C(=O)O (stereo unspecified) | – | 78.5% (inactive)
Cc1c(C)c2c(c(C)c1O)CCC(C)(COc1ccc(CC3SC(=O)NC3=O)cc1)O2 (stereo unspecified) | – | 87.2% (inactive)
O=C1c2ccccc2-c2n[nH]c3cccc1c23 | 14.8 µM (active) | –
C[C@H](NCc1ccc2c(c1)nc(NC(=O)c1ccc(-c3cn[nH]c3)s1)n2CCc1ccccc1)C(C)(C)C | 11.8 µM (active) | –
CC(=O)O[C@]1(C(C)=O)CC[C@@H]2[C@@H]3C[C@H](C)C4=CC(=O)CC[C@]4(C)[C@H]3CC[C@@]21C | – | 102% (inactive)
